# ± gives the standard deviation of the averaged measurements. In all, about 33,000 sequences were measured (“E-score (rank enrichment, -0.5 to 0.5)”: median about -0.0028, highest 2% from about 0.23 on). The sample as a whole holds a higher share of the highest values than the screen did.
# Test system: 2Sb-muMax20 (muMax20 with two 1,3-bis(methyl)benzene Cys staples, A13C/A17C and Q88C/A92C, C-terminal Lys)
# Test: PBM 8-mer E-score (E-score (rank enrichment, -0.5 to 0.5)); higher = stronger preferential binding
# Protocol: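 Protein binding microarray (universal PBM chip covering all 10-mers in fixed probe flanks) with chemically synthesized human Max(13-93) bHLH-LZ analogs (not full-length Max) bearing noncanonical residues (hArg, Tha, Aib, Nle at 65) and aromatic Cys staples. Read-out per 8-mer (and its reverse complement): E-score (rank-based enrichment, -0.5 to 0.5) and Z-score of median probe intensity.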
row,Sequence,PBM 8-mer E-score
1,GCTAGAAA,0.197 ± 0.055
2,CAAGCGCC,-0.226 ± 0.091
3,GCGTGGTA,0.0782 ± 0.019
4,GATCTTGA,0.246 ± 0.03
5,CAGGCAAG,-0.0204 ± 0.051
6,CGCAGACG,-0.0875 ± 0.1
7,AGCCCACG,0.0705 ± 0.024
8,AGTCCTCA,-0.113 ± 0.048
9,TAACGTAA,-0.00578 ± 0.0029
10,AATTAATT,0.167 ± 0.077
11,ATGTAGTG,0.156 ± 0.049
12,GTAGCTAC,0.0481 ± 0.06
13,GACGTGGA,0.0221 ± 0.026
14,GATATGAA,0.103 ± 0.013
15,ATGTGATA,0.137 ± 0.099
16,CATATATA,0.194 ± 0.0063
17,ACTGGCGA,-0.0221 ± 0.033
18,GATTGCGA,-0.103 ± 0.03
19,ACACAGAG,-0.0541 ± 0.0044
20,TGTTTCAA,0.13 ± 0.063
21,GGTGGGTA,0.282 ± 0.063
22,ACTCTGTC,-0.111 ± 0.023
23,CCATACCG,0.0521 ± 0.016
24,AGTTCAAA,-0.0257 ± 0.13
25,ACTAATAT,0.0629 ± 0.074
26,AACGTGGC,0.192 ± 0.021

row,Sequence,PBM 8-mer E-score
1,GTAATTGA,0.0929 ± 0.019
2,GAAAGCTC,-0.175 ± 0.051
3,CCTCCCCC,-0.17 ± 0.14
4,AAATTATC,0.107 ± 0.0057
5,AATTACCA,0.217 ± 0.039
6,CATCGTAC,-0.0597 ± 0.0024
7,ATACGCAA,0.303 ± 0.0063
8,GCATGTGA,0.159 ± 0.02
9,GGTAATTA,0.24 ± 0.0065
10,AACGTGTA,0.0661 ± 0.014
11,ATTCGGCA,-0.0961 ± 0.057
12,AAATAGGG,0.286 ± 0.0043
13,ATATTCCC,0.159 ± 0.065
14,GAAATCCA,-0.0749 ± 0.093
15,GCTAATTA,0.235 ± 0.039
16,ACTGAAAA,0.0674 ± 0.026
17,CGACGATA,-0.0378 ± 0.027
18,CCTTACTA,0.0233 ± 0.037
19,ACATTATA,0.222 ± 0.013
20,CGTATACG,0.341 ± 0.027
21,ACGTCAAA,0.148 ± 0.052
22,GCACACGA,-0.00209 ± 0.0015
23,ATAAATTA,0.307 ± 0.014
24,AACCATAT,0.232 ± 0.0038
25,GTTGAAAA,0.103 ± 0.084
26,AAATTGGG,0.211 ± 0.011

row,Sequence,PBM 8-mer E-score
1,ACTTGGGA,-0.129 ± 0.03
2,GGGCGACC,-0.0448 ± 0.029
3,ACAATACC,0.247 ± 0.01
4,ACGTGGTC,0.111 ± 0.0094
5,CGAAACAA,0.0409 ± 0.023
6,AATAGTTA,0.166 ± 0.0059
7,AAAATGCA,0.127 ± 0.02
8,AACCACGC,-0.0289 ± 0.036
9,CAACCGGG,-0.22 ± 0.053
10,CATAAGTA,0.163 ± 0.049
11,CAATAACA,0.232 ± 0.0098
12,TCTGTGCA,-0.0114 ± 0.085
13,AGGGGTTA,0.135 ± 0.04
14,ACCACCCG,-0.0962 ± 0.022
15,CTGTCTCC,-0.098 ± 0.04
16,ACGTACGC,0.0419 ± 0.012
17,AGCGCAAC,-0.0193 ± 0.035
18,CAGCCATC,0.0539 ± 0.04
19,AATATGAT,0.252 ± 0.03
20,AATGCATT,0.282 ± 0.018
21,AATAGCTA,0.244 ± 0.0096
22,AGGAACTG,-0.188 ± 0.049
23,CCATGGGA,0.123 ± 0.019
24,CCCTCCCA,0.325 ± 0.076
25,ACATATAT,0.255 ± 0.024
26,CATATTAA,0.238 ± 0.062

row,Sequence,PBM 8-mer E-score
1,GACAATGC,0.0134 ± 0.02
2,ATGGCCGA,-0.0989 ± 0.12
3,AGTAGGGG,0.306 ± 0.0088
4,CCAAGAAC,0.098 ± 0.03
5,CACGAATA,0.0625 ± 0.022
6,GACCAGCA,0.0345 ± 0.019
7,ATTGTCTC,-0.0946 ± 0.028
8,AAGCCTGA,-0.17 ± 0.034
9,ATATATGA,0.203 ± 0.014
10,CCCCCTTC,-0.174 ± 0.065
11,AGGGTGGG,0.266 ± 0.032
12,AAACTTCA,0.0459 ± 0.067
13,ACAATTAC,0.194 ± 0.031
14,CCACCCTC,0.234 ± 0.036
15,GATTCCCA,-0.109 ± 0.031
16,CCCATTAA,0.13 ± 0.0083
17,ATTCATAG,0.0979 ± 0.039
18,AAACCGTG,-0.0746 ± 0.026
19,CAATAATG,0.0644 ± 0.019
20,GAAGGCGC,-0.0372 ± 0.063
21,AGGCGGGC,0.00216 ± 0.077
22,AAAGCAAT,0.268 ± 0.011
23,ATATATGC,0.196 ± 0.029
24,CGTAGGAC,-0.224 ± 0.05
25,CTGTCATC,0.0122 ± 0.062
26,CGCGCGCG,-0.0393 ± 0.0083

row,Sequence,PBM 8-mer E-score
1,ACCACCCA,0.073 ± 0.062
2,ACGCTGCC,-0.0685 ± 0.038
3,CAGTATCC,0.0515 ± 0.025
4,ACACATGG,0.145 ± 0.08
5,ATAATGGC,0.012 ± 0.012
6,CCCCCAAC,-0.195 ± 0.066
7,CCAGGTGA,-0.197 ± 0.057
8,ATACTGCG,0.0194 ± 0.043
9,CTGTGCGC,0.0257 ± 0.14
10,AATTAAAT,0.235 ± 0.011
11,AACGGTGG,-0.0485 ± 0.0095
12,AGCCTGCC,-0.0253 ± 0.013
13,AGAAACAC,0.0175 ± 0.091
14,AGGCGGGA,0.08088 ± 0.00027
15,AACGTTCC,0.142 ± 0.028
16,CGACACAA,-0.0479 ± 0.0084
17,CTTAATTC,0.173 ± 0.039
18,ACTGGCAG,-0.182 ± 0.042
19,AACGTGGT,0.224 ± 0.05
20,AAGTTAAC,0.233 ± 0.052
21,TAGACGAA,-0.053 ± 0.022
22,GTGTAGTA,0.125 ± 0.052
23,AGCGAATC,0.0438 ± 0.019
24,ATAAGGTC,0.231 ± 0.014
25,AAAAGTAC,0.239 ± 0.074
26,AAACGTGT,0.0274 ± 0.017

row,Sequence,PBM 8-mer E-score
1,ACCACGTG,0.432 ± 0.025
2,CCCATAAC,0.128 ± 0.0013
3,GCACCAGA,-0.126 ± 0.045
4,AAATTATA,0.253 ± 0.069
5,AGCCCCAA,0.2458 ± 0.001
6,CATACGTA,0.3021 ± 0.0027
7,GAAACATC,0.0426 ± 0.019
8,CCACCCTA,0.189 ± 0.0062
9,CAATTATA,0.115 ± 0.045
10,GATAGATA,-0.0327 ± 0.03
11,GATTAGAA,0.00142 ± 0.015
12,ACTAAAGT,0.0154 ± 0.055
13,GGTCCCGA,-0.305 ± 0.042
14,ACCTAGGA,0.0803 ± 0.054
15,AAAGCGCA,0.0962 ± 0.09
16,ACAGTCAC,0.0067 ± 0.018
17,AGTATAAA,0.188 ± 0.0027
18,GTATACAC,0.0536 ± 0.025
19,CGGCCCAA,-0.0811 ± 0.15
20,GCCCCTAA,0.245 ± 0.038
21,ATATTATC,0.112 ± 0.0097
22,ATAATTAC,0.276 ± 0.0099
23,CATTGGGC,-0.173 ± 0.044
24,ACGTGGCC,-0.0906 ± 0.018
25,ACTTTCGA,0.0801 ± 0.036
26,ACCGGGCA,-0.237 ± 0.053

row,Sequence,PBM 8-mer E-score
1,AATTTGGT,0.0829 ± 0.018
2,AGCTGCCT,-0.1104 ± 0.00073
3,CACGTGCG,0.39 ± 0.022
4,AAACGATA,0.0414 ± 0.058
5,AGAACAAA,0.13 ± 0.046
6,ATATAAGA,0.249 ± 0.011
7,GACGTGTA,-0.0568 ± 0.059
8,AAACGTTT,0.171 ± 0.011
9,CACATACA,0.0172 ± 0.022
10,CGCGGGGA,0.0556 ± 0.023
11,ATAACTAA,0.112 ± 0.031
12,ATGTCCCC,0.0908 ± 0.0075
13,AACATATC,0.124 ± 0.0061
14,TCCGTCGA,-0.0858 ± 0.034
15,CCAACGAA,-0.0751 ± 0.0019
16,AACGGCGA,-0.0512 ± 0.014
17,TATATTAA,0.158 ± 0.011
18,ATCCCCAG,0.0369 ± 0.07
19,AGCCCACA,0.2403 ± 0.0014
20,AGGGATTA,-0.0189 ± 0.016
21,GGGGTATA,0.217 ± 0.071
22,AACCGTAT,-0.0505 ± 0.036
23,ACTCGGAA,-0.104 ± 0.083
24,AATTTTCC,0.085 ± 0.0046
25,AATTGGGA,0.218 ± 0.012
26,GGTTTAAC,-0.0252 ± 0.0077

row,Sequence,PBM 8-mer E-score
1,ATGAATGG,0.297 ± 0.033
2,CCCTCCGC,-0.0855 ± 0.048
3,AATTGATG,0.196 ± 0.013
4,CTGGACAC,-0.2589 ± 0.0024
5,ACTAATAG,0.261 ± 0.027
6,TCCTACGA,-0.0774 ± 0.011
7,ATATTAAG,0.0865 ± 0.0037
8,AATTGAAT,0.229 ± 0.021
9,TCCTAAGA,-0.186 ± 0.031
10,CCATATCA,0.076 ± 0.055
11,TTACCCAA,0.26885 ± 6.4e-05
12,ACTAGCCT,0.134 ± 0.035
13,ATAAATAG,0.111 ± 0.04
14,CTTCAGAC,-0.147 ± 0.0041
15,CACACAAA,0.167 ± 0.033
16,CCGTATAC,0.0522 ± 0.032
17,CAAAGCAA,0.173 ± 0.058
18,ATTAACTA,0.237 ± 0.012
19,AAAGGGGA,0.101 ± 0.002
20,GAGCCCAA,0.238 ± 0.016
21,ACCAATTC,-0.0487 ± 0.032

# — the supplement of paper PMC12636033
